Laboratory results taken from PubChem BioAssay.
Active and inactive are the calls of the source.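 How the source made its calls, unless noted: active means hit in primary screen, with calcium signal over 5 SD above buffer well mean in both duplicates; inactive means the rest.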

Test: nonspecific calcium rise without TRPC4 – cell-based, HEK293 mu-opioid receptor line, counter-screen for TRPC4 activator project, confirmation (AID 449723);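 further: counter screen cells carry the mu-opioid receptor alone and lack TRPC4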
Settings: HEK293 mu-opioid cells, Fluo-4 calcium fluorescence, at 10 µM; hits give high values

Compound	outcome	activation
Cc1cccn2c(CNCCc3ccccn3)c(C(=O)N3CCOCC3)nc12	inactive	
COc1ccc(/C=N/NC(=O)C2COc3ccccc3O2)cc1OC (stereo not drawn)	inactive	
CN(C)CCNC(=O)c1c(NC(=O)c2ccccc2)sc2c1CCCC2	inactive	
Cc1ccccc1N1CC(O)(c2ccccc2)[N+]2=C1SCC2 (stereo not drawn)	inactive	
CC(C)Cc1ccc(CN2CCCC(NC(=O)CCn3cnnn3)C2)cc1 (stereo not drawn)	inactive	
CN1CCN(Cc2nc3c(c(=O)[nH]c(=O)n3C)n2Cc2c(F)cccc2Cl)CC1	inactive	
O=C(CC1C(=O)NCCN1Cc1cccc(Oc2ccccc2)c1)NCCc1ccccn1 (stereo not drawn)	inactive	
CN(C)CCCN(C(=O)c1ccc(Cl)s1)c1nc2cc3c(cc2s1)OCO3	inactive	
Cc1cc(CSC(=N)N)c(CSC(=N)N)cc1C	inactive	
COC(=O)c1ccc(N2CCN(C)CC2)c(NC(=O)c2ccc(Br)o2)c1	inactive	
CCc1cc(OCCN(C)C)ccc1Cl	inactive	
C=CCn1c(/N=C/c2ccc(N(C)C)cc2)nc2ccccc21		103% (active)
CCC1CCCCN1S(=O)(=O)c1ccc(C(=O)N(CCCN(C)C)c2nc3cc4c(cc3s2)OCO4)cc1 (stereo not drawn)	inactive	
CCn1c(CN2CCN(Cc3ccc(C)cc3)C(CCO)C2)nc2ccccc21 (stereo not drawn)	inactive	
O=C(NCc1ccccc1)C1=C[C@@H](C2CCCCC2)C[C@@H](OCc2ccc(CO)cc2)O1	inactive	
CCN1CCCC1CNS(=O)(=O)c1c(C)cc(C)cc1C (stereo not drawn)	inactive	
CSc1ccc(C(=O)NCC(c2ccco2)N(C)C)cc1[N+](=O)[O-] (stereo not drawn)	inactive	
Cc1ccc2nc(N(CCCN(C)C)C(=O)c3ccc(S(=O)(=O)N4CCc5ccccc5C4)cc3)sc2c1	inactive	
COc1ccccc1/C=C/CN1CCCC(CCC(=O)NCc2ccc(F)c(F)c2)C1 (stereo not drawn)	inactive	
CC[C@@H](C)[C@H](CNC)NC[C@@H](Cc1cccc2ccccc12)NCCc1cccc(C(F)(F)F)c1		25.7% (active)

Compound	outcome	activation
CC(C)C1CC(CCNCc2ccc(N(C)C)cc2)(c2ccccc2)CCO1 (stereo not drawn)	inactive	
Clc1cc(Cl)cc(C2=NC(Cc3ccccc3)CO2)c1 (stereo not drawn)	inactive	
O=C(NCCc1cnc[nH]1)c1ccc(-c2ccccc2)cc1	inactive	
COCC1CCN(Cc2cn(-c3ccccc3F)nc2-c2cc(C)sc2C)CC1	inactive	
Cc1cc(C)cc(NC(=S)N2CCN(c3ncc(C(F)(F)F)cc3Cl)CC2)c1	inactive	
CC(C)C1CC(CCNCc2ccc3c(c2)OCO3)(c2ccccc2)CCO1 (stereo not drawn)	inactive	
Cc1ccc(CNC(=O)C2CCCN(Cc3cnn(-c4ccccc4)c3-n3cccc3)C2)cc1 (stereo not drawn)	inactive	
CN1CCN(c2ccc(NC(=O)COc3cccc4ccccc34)cc2)CC1	inactive	
COc1ccc(CSCCN)cc1Cl	inactive	
Cc1csc2c(N3CCN(C(=O)Nc4ccccc4)CC3)ncnc12	inactive	
CCOC(=O)C1(Cc2ccccc2)CCN(Cc2cn[nH]c2-c2ccccc2)CC1	inactive	
CCOc1ccccc1C1CC(c2ccc(Cl)cc2)Nc2nc(N)nn21 (stereo not drawn)	inactive	
O=C(c1sc2ccccc2c1Cl)N(Cc1ccccc1)C1CCS(=O)(=O)C1 (stereo not drawn)	inactive	
Cc1ccc(C)c(-n2cc(CNCCCn3cccn3)c(-c3ccccc3)n2)c1	inactive	
NC(=O)C1CCCN(CCc2ccccc2)C1 (stereo not drawn)	inactive	
CCn1c(=O)c(C(=O)NNC(=O)c2ccccc2F)c(O)c2ccccc21		34% (active)
O=C(NCc1ccccc1)C1=C[C@H](c2ccccc2)C[C@H](OCc2ccc(CO)cc2)O1	inactive	
O=C(CC1C(=O)NCCN1Cc1ccccc1C(F)(F)F)NCCc1ccccn1 (stereo not drawn)	inactive	
CCn1c(N2CCN(S(=O)(=O)CC)CC2)nc2ccccc21	inactive	

Test: nonspecific potentiation of DAMGO calcium response – cell-based, HEK293 mu-opioid receptor line, counter-screen for TRPC4 allosteric potentiator project, confirmation (AID 449724;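 active means calcium signal rise more than 3 SD above the low-dose agonist control mean, in both duplicate plates and the primary screen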;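 further: HEK293 cells carrying mu-opioid receptor only with no TRPC4 channel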)
Settings: HEK293 mu-opioid receptor cells, Fluo-4 calcium flux, at 10 µM, compound added before EC20 DAMGO stimulus; hits give high values

Compound	outcome	activation
Cc1cccn2c(CNCCc3ccccn3)c(C(=O)N3CCOCC3)nc12	inactive	
COc1ccc(/C=N/NC(=O)C2COc3ccccc3O2)cc1OC (stereo not drawn)	inactive	
CN(C)CCNC(=O)c1c(NC(=O)c2ccccc2)sc2c1CCCC2	inactive	
Cc1ccccc1N1CC(O)(c2ccccc2)[N+]2=C1SCC2 (stereo not drawn)	inactive	
CC(C)Cc1ccc(CN2CCCC(NC(=O)CCn3cnnn3)C2)cc1 (stereo not drawn)	inactive	
CN1CCN(Cc2nc3c(c(=O)[nH]c(=O)n3C)n2Cc2c(F)cccc2Cl)CC1	inactive	
O=C(CC1C(=O)NCCN1Cc1cccc(Oc2ccccc2)c1)NCCc1ccccn1 (stereo not drawn)	inactive	
CN(C)CCCN(C(=O)c1ccc(Cl)s1)c1nc2cc3c(cc2s1)OCO3	inactive	
Cc1cc(CSC(=N)N)c(CSC(=N)N)cc1C	inactive	
COC(=O)c1ccc(N2CCN(C)CC2)c(NC(=O)c2ccc(Br)o2)c1	inactive	
CCc1cc(OCCN(C)C)ccc1Cl	inactive	
C=CCn1c(/N=C/c2ccc(N(C)C)cc2)nc2ccccc21		1320% (active)
CCC1CCCCN1S(=O)(=O)c1ccc(C(=O)N(CCCN(C)C)c2nc3cc4c(cc3s2)OCO4)cc1 (stereo not drawn)	inactive	
CCn1c(CN2CCN(Cc3ccc(C)cc3)C(CCO)C2)nc2ccccc21 (stereo not drawn)	inactive	
O=C(NCc1ccccc1)C1=C[C@@H](C2CCCCC2)C[C@@H](OCc2ccc(CO)cc2)O1	inactive	
CCN1CCCC1CNS(=O)(=O)c1c(C)cc(C)cc1C (stereo not drawn)	inactive	
CSc1ccc(C(=O)NCC(c2ccco2)N(C)C)cc1[N+](=O)[O-] (stereo not drawn)	inactive	
Cc1ccc2nc(N(CCCN(C)C)C(=O)c3ccc(S(=O)(=O)N4CCc5ccccc5C4)cc3)sc2c1	inactive	
COc1ccccc1/C=C/CN1CCCC(CCC(=O)NCc2ccc(F)c(F)c2)C1 (stereo not drawn)	inactive	
CC[C@@H](C)[C@H](CNC)NC[C@@H](Cc1cccc2ccccc12)NCCc1cccc(C(F)(F)F)c1	inactive	

Compound	outcome	activation
CC(C)C1CC(CCNCc2ccc(N(C)C)cc2)(c2ccccc2)CCO1 (stereo not drawn)	inactive	
Clc1cc(Cl)cc(C2=NC(Cc3ccccc3)CO2)c1 (stereo not drawn)	inactive	
O=C(NCCc1cnc[nH]1)c1ccc(-c2ccccc2)cc1	inactive	
COCC1CCN(Cc2cn(-c3ccccc3F)nc2-c2cc(C)sc2C)CC1	inactive	
Cc1cc(C)cc(NC(=S)N2CCN(c3ncc(C(F)(F)F)cc3Cl)CC2)c1	inactive	
CC(C)C1CC(CCNCc2ccc3c(c2)OCO3)(c2ccccc2)CCO1 (stereo not drawn)	inactive	
Cc1ccc(CNC(=O)C2CCCN(Cc3cnn(-c4ccccc4)c3-n3cccc3)C2)cc1 (stereo not drawn)	inactive	
CN1CCN(c2ccc(NC(=O)COc3cccc4ccccc34)cc2)CC1	inactive	
COc1ccc(CSCCN)cc1Cl	inactive	
Cc1csc2c(N3CCN(C(=O)Nc4ccccc4)CC3)ncnc12	inactive	
CCOC(=O)C1(Cc2ccccc2)CCN(Cc2cn[nH]c2-c2ccccc2)CC1	inactive	
CCOc1ccccc1C1CC(c2ccc(Cl)cc2)Nc2nc(N)nn21 (stereo not drawn)	inactive	
O=C(c1sc2ccccc2c1Cl)N(Cc1ccccc1)C1CCS(=O)(=O)C1 (stereo not drawn)	inactive	
Cc1ccc(C)c(-n2cc(CNCCCn3cccn3)c(-c3ccccc3)n2)c1	inactive	
NC(=O)C1CCCN(CCc2ccccc2)C1 (stereo not drawn)	inactive	
CCn1c(=O)c(C(=O)NNC(=O)c2ccccc2F)c(O)c2ccccc21	inactive	
O=C(NCc1ccccc1)C1=C[C@H](c2ccccc2)C[C@H](OCc2ccc(CO)cc2)O1	inactive	
O=C(CC1C(=O)NCCN1Cc1ccccc1C(F)(F)F)NCCc1ccccn1 (stereo not drawn)	inactive	
CCn1c(N2CCN(S(=O)(=O)CC)CC2)nc2ccccc21	inactive	
